According to PubChem BioAssay (Tox21):
Records with an inconclusive call do not appear. The source made the active and inactive calls. Calls come from the whole dose curve; as a rule, active = well fitted curve in the direction sought with a large enough effect in the repeat runs; inconclusive = weak or mixed curves; inactive = no such curve, though single readings can be large; an effect the other way counts as inactive or inconclusive.

How the values were obtained:
[1] = qHTS RealTime-Glo MT Cell Viability Assay in HEK293 cells - 16 hour (AID 1224872); note: top concentration of the series differs between compounds; nearly all actives have a fitted effect of over 50% in size
Method in brief: (§1)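 Homogeneous bioluminescent viability format in HEK293 cells (600 cells/well). Following 5 h at 37 C/5% CO2, 23 nL compound was pintooled; the signal was measured repeatedly during 40 h incubation.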

[2] = qHTS RealTime-Glo MT Cell Viability Assay in HepG2 cells - 8 hour (AID 1224873); note: nearly all actives have a fitted effect of over 55% in size
Method in brief: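 HepG2 cells (600/well) mixed with RealTime-Glo MT reagent, settled 5 h at 37 C/5% CO2 before compound addition. Nonlytic NanoLuc luminescence from viable-cell prosubstrate reduction read repeatedly during 40 h treatment at 37 C.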

[3] = qHTS RealTime-Glo MT Cell Viability Assay in HEK293 cells - 40 hour (AID 1224874); settings: RealTime-Glo luminescence; max response: active compounds read low; note: nearly all actives have a fitted effect of over 50% in size
Method in brief: (§2)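 600 cells/well were plated with the nonlytic NanoLuc/prosubstrate reagent, pre-incubated 5 h, then given 23 nL of compound in DMSO. Incubation at 37 C for 40 h, with luminescence from viable-cell-reduced substrate read repeatedly from 0 h.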

[4] = A CellTox Green Cytotoxicity Assay to monitor cytotoxicity in HEK293 cells - 24 hour (AID 1224875); note: series mostly up to about 77 µM; nearly all actives have a fitted effect of over 45% in size
Method in brief: (§3)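 HEK293 cells, 600/well, were preincubated 5 hours and then exposed to compounds at 37 C for up to 40 hours. A cell-impermeant cyanine dye staining dead-cell DNA was read by fluorescence at 0, 8, 16, 24, 32 and 40 h time points.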

[5] = A CellTox Green Cytotoxicity Assay to monitor cytotoxicity in HepG2 cells - 16 hour (AID 1224876); note: nearly all actives have a fitted effect of over 45% in size
Method in brief: (§4)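 HepG2 cells, 600/well, preincubated 5 h with CellTox Green dye, then exposed to Tox21 compounds in DMSO at 37 C for up to 40 h. Dead-cell DNA fluorescence read at the indicated time point.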

[6] = qHTS RealTime-Glo MT Cell Viability Assay in HepG2 cells - 32 hour (AID 1224877); note: nearly all actives have a fitted effect of over 55% in size
Method in brief: (§5)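 Cell number in HepG2 cultures estimated from NanoLuc luminescence generated by metabolic reduction of a prosubstrate by living cells. The homogeneous, nonlytic format allowed repeated reads at 0, 8, 16, 24, 32 and 40 h of compound exposure.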

[7] = A CellTox Green Cytotoxicity Assay to monitor cytotoxicity in HepG2 cells - 24 hour (AID 1224878); note: nearly all actives have a fitted effect of over 45% in size
Method in brief: as §4

[8] = A CellTox Green Cytotoxicity Assay to monitor cytotoxicity in HepG2 cells - 40 hour (AID 1224879); note: nearly all actives have a fitted effect of over 40% in size
Method in brief: as §4

[9] = A CellTox Green Cytotoxicity Assay to monitor cytotoxicity in HEK293 cells - 32 hour (AID 1224881); note: nearly all actives have a fitted effect of over 40% in size
Method in brief: as §3

[10] = A CellTox Green Cytotoxicity Assay to monitor cytotoxicity in HepG2 cells - 32 hour (AID 1224883); note: nearly all actives have a fitted effect of over 50% in size
Method in brief: as §4

[11] = A CellTox Green Cytotoxicity Assay to monitor cytotoxicity in HEK293 cells - 8 hour (AID 1224884); note: nearly all actives have a fitted effect of over 35% in size
Method in brief: as §3

[12] = qHTS RealTime-Glo MT Cell Viability Assay in HepG2 cells - 16 hour (AID 1224885); note: nearly all actives have a fitted effect of over 50% in size
Method in brief: as §5

[13] = qHTS RealTime-Glo MT Cell Viability Assay in HEK293 cells - 24 hour (AID 1224886)
Method in brief: as §1

[14] = qHTS RealTime-Glo MT Cell Viability Assay in HEK293 cells - 8 hour (AID 1224887)
Method in brief: as §2

[15] = A CellTox Green Cytotoxicity Assay to monitor cytotoxicity in HEK293 cells - 16 hour (AID 1224888); note: nearly all actives have a fitted effect of over 35% in size
Method in brief: as §3

[16] = qHTS RealTime-Glo MT Cell Viability Assay in HepG2 cells - 0 hour (AID 1224889); note: nearly all actives have a fitted effect of over 50% in size
Method in brief: as §5

[17] = A CellTox Green Cytotoxicity Assay to monitor cytotoxicity in HepG2 cells - 8 hour (AID 1224890); note: nearly all actives have a fitted effect of over 45% in size
Method in brief: as §4

[18] = qHTS assay to identify small molecule antagonists of the estrogen receptor alpha (ER-alpha) signaling pathway using the BG1 cell line in the presence of 0.1 nM 17-beta-estradiol - cell viability counter screen (AID 1259241); note: nearly all actives have a fitted effect of over 40% in size
Method in brief: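 VM7Luc4E2, 4,000 cells/well, phenol red-free medium + 10% charcoal-stripped FBS; 24 hr plating; cpd + 0.1 nM E2 final, 22 hr 37C/5% CO2; CellTiter-Fluor 30 min, fluorescence.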

[19] = A CellTox Green Cytotoxicity Assay to monitor cytotoxicity in HepG2 cells - 0 hour (AID 1224882); note: nearly all actives have a fitted effect of over 35% in size
Method in brief: as §4

[20] = qHTS RealTime-Glo MT Cell Viability Assay in HEK293 cells - 0 hour (AID 1224880)
Method in brief: as §2
% is set by controls: 0 for no effect and ±100 for the full control effect.

CC(C)NCC(O)COc1cccc2[nH]ccc12 (stereo unspecified)
inactive: Potency [1] | outcome [2] | max response [3] -0.192% | outcome [4] | outcome [5] | outcome [6] | outcome [7] | Potency [8] | Potency [9] | Potency [10] | Potency [11] | outcome [12] | Potency [13] | Potency [14] | outcome [15] | Potency [16] | outcome [17] | Potency [18]

Nc1cccc(O)c1
inactive: Potency [1] | outcome [2] | max response [3] 3.53% | outcome [4] | outcome [5] | outcome [6] | outcome [7] | Potency [8] | Potency [9] | outcome [19] | Potency [10] | outcome [12] | Potency [13] | Potency [14] | outcome [15] | outcome [17] | Potency [18]

COC(=O)CCc1ccc(OCC(O)CNC(C)C)cc1 (stereo unspecified)
inactive: Potency [1] | outcome [2] | max response [3] 5.47% | outcome [4] | outcome [5] | outcome [6] | outcome [7] | Potency [8] | Potency [20] | Potency [9] | Potency [10] | outcome [12] | Potency [13] | Potency [14] | outcome [15] | Potency [16] | outcome [17] | Potency [18]

C[C@@H](O)[C@H]1C(=O)N2C(C(=O)O)=C(SCCN=CN)C[C@H]12
inactive: Potency [1] | outcome [2] | max response [3] 2.62% | outcome [4] | outcome [5] | outcome [6] | outcome [7] | Potency [8] | Potency [9] | outcome [19] | Potency [10] | Potency [11] | outcome [12] | Potency [13] | Potency [14] | outcome [15] | Potency [16] | outcome [17] | Potency [18]

Cc1c(I)c(=O)n(-c2ccccc2)n1C
inactive: Potency [1] | outcome [2] | max response [3] -1.2% | outcome [4] | outcome [5] | outcome [6] | outcome [7] | Potency [8] | Potency [9] | outcome [19] | Potency [10] | Potency [11] | outcome [12] | Potency [13] | Potency [14] | outcome [15] | Potency [16] | Potency [18]

C=C1CC/C=C(\C)CC[C@@H]2[C@@H]1CC2(C)C
inactive: Potency [1] | outcome [2] | max response [3] 2.22% | outcome [4] | outcome [5] | outcome [6] | outcome [7] | Potency [8] | Potency [20] | Potency [9] | outcome [19] | Potency [10] | outcome [12] | Potency [13] | Potency [14] | outcome [15] | outcome [17] | Potency [18]

C[C@H](CCC(=O)O)[C@H]1CC[C@H]2[C@@H]3C(=O)C[C@@H]4CC(=O)CC[C@]4(C)[C@H]3CC(=O)[C@]12C
inactive: Potency [1] | outcome [2] | max response [3] 4.35% | outcome [4] | outcome [5] | outcome [6] | outcome [7] | Potency [8] | Potency [20] | Potency [9] | outcome [19] | Potency [10] | outcome [12] | Potency [13] | Potency [14] | outcome [15] | Potency [16] | outcome [17] | Potency [18]

CCOC(=O)[C@H](CCc1ccccc1)N[C@@H](C)C(=O)N1C(=O)N(C)C[C@H]1C(=O)O
inactive: Potency [1] | outcome [2] | max response [3] 1.75% | outcome [4] | outcome [5] | outcome [6] | outcome [7] | Potency [8] | Potency [9] | Potency [10] | Potency [11] | outcome [12] | Potency [13] | Potency [14] | outcome [15] | Potency [16] | Potency [18]

CC(=O)N[C@@H](CCC(=O)O)C(=O)O
inactive: Potency [1] | outcome [2] | max response [3] 1.63% | outcome [4] | outcome [5] | outcome [6] | outcome [7] | Potency [8] | Potency [9] | outcome [19] | Potency [10] | Potency [11] | outcome [12] | Potency [13] | Potency [14] | outcome [15] | Potency [16] | outcome [17] | Potency [18]

On1nnc2ccccc21
inactive: Potency [1] | outcome [2] | max response [3] -15.2% | outcome [4] | outcome [5] | outcome [6] | outcome [7] | Potency [8] | Potency [20] | Potency [9] | Potency [10] | Potency [11] | outcome [12] | Potency [13] | Potency [14] | outcome [15] | Potency [16] | outcome [17] | Potency [18]

NCCN1CCOCC1
inactive: Potency [1] | outcome [2] | max response [3] 1.04% | outcome [4] | outcome [5] | outcome [6] | Potency [8] | Potency [20] | Potency [9] | outcome [19] | Potency [10] | Potency [11] | outcome [12] | Potency [13] | Potency [14] | outcome [15] | Potency [16] | outcome [17] | Potency [18]

Cc1ccc(S(=O)(=O)O)c(C)c1
inactive: Potency [1] | outcome [2] | max response [3] 3.15% | outcome [4] | outcome [5] | outcome [6] | outcome [7] | Potency [8] | Potency [20] | Potency [9] | Potency [11] | outcome [12] | Potency [13] | Potency [14] | outcome [15] | Potency [16] | outcome [17] | Potency [18]

CC(N)C(=O)OC(C)(C)Cc1ccc(Cl)cc1 (stereo unspecified)
inactive: Potency [1] | outcome [2] | max response [3] -11.9% | outcome [4] | outcome [5] | outcome [6] | outcome [7] | Potency [8] | Potency [20] | Potency [9] | Potency [10] | Potency [11] | outcome [12] | Potency [13] | Potency [14] | outcome [15] | Potency [16] | outcome [17] | Potency [18]

COc1ccc2c(c1)C(=O)N(CCc1ccc(S(=O)(=O)NC(=O)NC3CCCCC3)cc1)C(=O)C2(C)C
inactive: Potency [1] | outcome [2] | max response [3] -9.27% | outcome [4] | outcome [5] | outcome [6] | outcome [7] | Potency [8] | Potency [9] | outcome [19] | Potency [10] | Potency [11] | outcome [12] | Potency [13] | Potency [14] | outcome [15] | Potency [16] | outcome [17] | Potency [18]

CC(C)C(=O)OCc1cccc(OC(=O)[C@@H]2N3C(=O)[C@@H](NC(=O)Cc4ccccc4)[C@H]3SC2(C)C)c1
inactive: Potency [1] | outcome [2] | max response [3] 0.269% | outcome [4] | outcome [5] | outcome [6] | outcome [7] | Potency [8] | Potency [20] | Potency [9] | Potency [10] | Potency [11] | outcome [12] | Potency [13] | Potency [14] | outcome [15] | Potency [16] | outcome [17] | Potency [18]
